Screening results: PubChem BioAssay, National Center for Advancing Translational Sciences (NCATS)
Rows were chosen to be rich in hits. Some 1.2% of all compounds tested hit in one or more screens of this group.
KCNH2 WT inh = KCNH2 (human, wildtype) channel inhibition; U2OS, BacMam KCNH2, thallium flux FluxOr; hits give low values; 340,000 tested, 0.37% active; activity change, % at 1.84 µM;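 active = maximum activity change below -70%; inconclusive = maximum activity change between -70% and -50%; inactive = maximum activity change above -50%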
Target sequence (Q12809 whole entry, looked up): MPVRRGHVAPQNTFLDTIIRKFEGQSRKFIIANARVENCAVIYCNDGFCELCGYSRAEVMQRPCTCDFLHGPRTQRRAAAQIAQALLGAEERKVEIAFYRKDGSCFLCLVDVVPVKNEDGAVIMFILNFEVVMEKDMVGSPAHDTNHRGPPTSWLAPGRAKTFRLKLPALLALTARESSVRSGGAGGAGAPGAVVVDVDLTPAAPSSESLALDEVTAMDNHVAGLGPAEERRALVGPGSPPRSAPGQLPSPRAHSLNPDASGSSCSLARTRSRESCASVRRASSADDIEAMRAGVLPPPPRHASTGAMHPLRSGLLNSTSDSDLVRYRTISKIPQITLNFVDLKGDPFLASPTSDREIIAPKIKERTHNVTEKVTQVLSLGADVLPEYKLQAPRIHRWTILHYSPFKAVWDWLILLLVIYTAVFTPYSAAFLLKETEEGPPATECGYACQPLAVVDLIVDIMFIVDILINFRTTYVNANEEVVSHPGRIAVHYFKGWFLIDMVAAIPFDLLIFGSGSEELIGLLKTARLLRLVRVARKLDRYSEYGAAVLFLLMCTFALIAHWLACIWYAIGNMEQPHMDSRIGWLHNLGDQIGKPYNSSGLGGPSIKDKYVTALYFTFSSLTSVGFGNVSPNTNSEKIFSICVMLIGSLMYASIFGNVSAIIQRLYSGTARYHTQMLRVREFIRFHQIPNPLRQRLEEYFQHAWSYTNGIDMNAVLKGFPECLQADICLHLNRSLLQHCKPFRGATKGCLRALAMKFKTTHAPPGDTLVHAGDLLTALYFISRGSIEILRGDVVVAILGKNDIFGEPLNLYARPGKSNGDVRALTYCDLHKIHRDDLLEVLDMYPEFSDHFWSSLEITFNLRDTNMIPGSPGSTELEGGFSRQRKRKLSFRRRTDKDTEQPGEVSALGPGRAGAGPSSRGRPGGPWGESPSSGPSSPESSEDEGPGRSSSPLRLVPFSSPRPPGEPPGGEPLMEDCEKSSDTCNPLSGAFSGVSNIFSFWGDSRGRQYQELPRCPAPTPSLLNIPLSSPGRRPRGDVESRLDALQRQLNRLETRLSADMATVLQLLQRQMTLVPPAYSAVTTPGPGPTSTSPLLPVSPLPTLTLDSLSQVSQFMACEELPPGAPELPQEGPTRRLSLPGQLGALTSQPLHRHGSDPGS
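U2OS cells transduced with wild-type KCNH2 virus are loaded with FluxOr dye for 45 min, and thallium flux is measured in kinetic reads before and after stimulation buffer. Rate constants are normalized to DMSO controls.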
KCNH2 3.1 block = blocks the human KCNH2 3.1 channel isoform | U2OS KCNH2 3.1, thallium flux FluxOr; hits give low values | activity change, % (tested at about 1.8 µM) | 340,000 tested, 0.95% active | AID 720553;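 active = maximum activity change below -70%; inconclusive = maximum activity change from -70% to -50%; inactive = maximum activity change above -50%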;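 note: thallium influx rate constant from kinetic fluorescence after stimulation buffer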
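Channel expression came from 3.1 mutant virus (1.77 x 10^8 /mL) applied to suspended U2OS cells for 4 h. Flux was tracked with FluxOr dye plus Red40 quencher, and kinetic rate constants normalized to controls.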
Luc counter = Kinase-Glo luciferase inhibition (counter-screen); AID 1379; 200,000 tested, 0.28% active; Kinase-Glo luciferase, ATP luminescence, 8 min; Potency, µM (highest dose often 38.3 µM), usual class: inhibitors; Q27757; active = well fitted inhibition curve with a large enough effect; inconclusive = small, poorly fitted or top-dose-only effect; note: nearly all actives have a fitted effect of over 60% in size
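Compound is pinned into ATP-containing buffer (10 uM ATP, imidazole pH 7.2, 7 mM MgCl2). Kinase-Glo luciferase reagent is then added. Light output is recorded following an 8-min room-temperature incubation.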
Each line names hits and unclear results; the compound was inactive in the other large screens.

CCOC(=O)C(c1ccc(OC)c(OC)c1)C1c2ccccc2C=C(C)N1C(=O)OC (configuration not stated)	none (no result: KCNH2 WT inh, KCNH2 3.1 block)
C[C@@]12CCC(=O)C=C1CC[C@H]1C2[C@@H](O)C[C@]2(C)[C@@H]1CC[C@@]2(O)C(=O)CO (some centres not stated)	none (no result: KCNH2 WT inh, KCNH2 3.1 block)
CNC(=O)NC(=O)C(C)OC(=O)c1cc2c(s1)CCCCC2 (configuration not stated)	KCNH2 3.1 block -98
CCn1c(=N)c(C(=O)OC)cc2c(=O)n3ccccc3nc21	none (no result: KCNH2 WT inh, KCNH2 3.1 block)
N#C/C(=C/c1cn(-c2ccccc2)nc1-c1cccc(OCc2ccc(F)cc2)c1)C(=O)NCCCn1ccnc1	KCNH2 3.1 block -92
COc1ccccc1NC(=O)c1ccc(Cl)c(S(=O)(=O)NCc2ccco2)c1	none (no result: Luc counter)
C=C(C)C1CC=C(C)/C(=N/NC(=O)c2ccc(NC(=O)CC)cc2)C1 (configuration not stated)	none
OCC1(CCc2ccccc2)CCN(Cc2c(F)ccc(F)c2F)CC1	none (no result: KCNH2 WT inh)
c1ccc(-c2noc(-c3ccc4c(c3)OCO4)n2)nc1	Luc counter 2.8µM
CCCC#Cc1ccc2c(c1)O[C@H](CN(C)S(=O)(=O)c1cccc(OC)c1)[C@H](C)CN([C@H](C)CO)S2(=O)=O	none (no result: Luc counter)
OCC1(Cc2ccccc2)CCN(Cc2ccc(-c3ccco3)cc2)CC1	KCNH2 3.1 block -85
CCC1=C2CC[C@H]3C(=O)NC(=O)[C@H]3[C@H]2[C@@]2(C)C(=NCCOC)OC(=O)N2C1=O	none (no result: KCNH2 WT inh, KCNH2 3.1 block)
Cc1cc(C)c(S(=O)(=O)N2CCN(c3ccc([N+](=O)[O-])c(-n4nc(C)cc4C)c3)CC2)c(C)c1	none
CCOC(=O)c1sc(NC(=O)c2ccc(C)o2)nc1C	Luc counter inconclusive
Cc1ccc(S(=O)(=O)N2CCN(C(=O)COC(=O)c3cccc(Cl)c3)CC2)c(C)c1	none (no result: Luc counter)
COc1cccc(NC(=O)c2ccnc(N3CCC(C(=O)NCc4cc(OC)ccc4OC)CC3)c2)c1	none (no result: Luc counter)
COC(=O)c1sccc1NC(=O)c1c(-c2ccccc2)noc1C	KCNH2 3.1 block -73.6
CCC(=O)N(C)C[C@@H]1Oc2ncc(Br)cc2C(=O)N([C@H](C)CO)C[C@H]1C	none (no result: Luc counter)
NS(=O)(=O)c1cccc(NC(=O)COC(=O)CCC(=O)c2cccs2)c1	KCNH2 3.1 block -71 (no result: Luc counter)
COc1ccc(N/C=C\C(=O)c2ccc(C)cc2)cc1OC	KCNH2 3.1 block -141
Cc1cc(C)c(NC(=O)CSc2nc(=O)n3cc(C)ccc3n2)c(C)c1	none (no result: Luc counter)
O=[N+]([O-])c1ccc2c([N+](=O)[O-])ccc3c2c1CC3	none (no result: Luc counter)
CCCC(=O)N(CCN1CCOCC1)c1nc2c(C)ccc(C)c2s1	KCNH2 3.1 block -84.8 (no result: Luc counter)
COc1cc(OC)c(C(=O)/C=C/c2ccc(OCc3ccccc3)c(OC)c2)c(OC)c1	none (no result: Luc counter)
CN(C)C1=NC[C@H](Cc2ccccc2)N1CCCCc1ccccc1	KCNH2 3.1 block -92 (no result: Luc counter)
Cc1ccc(Cn2c(SCCN3CCCCC3)nc3c2c(=O)[nH]c(=O)n3C)cc1	KCNH2 3.1 block -95
CN(C)C1=NC[C@H](Cc2ccccc2)N1CC1CCCC1	none (no result: Luc counter)
CNC(=O)N1CCC(C(=O)c2c(C)c(C)c(C)c(C)c2C)CC1	none (no result: Luc counter)
CC(C)c1nc(SCC(=O)Nc2cccc3ccccc23)n[nH]1	none (no result: Luc counter)
COc1cccc(CN2CCN(C(=S)NCc3ccc(Cl)cc3)CC2)c1	KCNH2 3.1 block -74.5
O=[N+]([O-])c1cc(C(F)(F)F)ccc1NCCCCNS(=O)(=O)c1ccc(Cl)cc1	KCNH2 3.1 block -103.3
Cc1csc(SCC(=O)NC2CCCC2)n1	none (no result: Luc counter)
C#CCCCCCCCCCCCC(O)CC(O)COC(C)=O (configuration not stated)	none (no result: KCNH2 WT inh, KCNH2 3.1 block)
COc1ccc(S(=O)(=O)CCC(=O)N2CCN(c3cccc(Cl)c3)CC2)cc1	none (no result: Luc counter)
COc1ccc(CN(C(=O)CSc2nnc(-c3c[nH]c4ccccc34)o2)c2ccc(F)cc2)cc1OC	KCNH2 WT inh -279.9
CC1CCCCN1C(=O)C1CCCCN1S(=O)(=O)c1cccc([N+](=O)[O-])c1 (configuration not stated)	none (no result: Luc counter)
O=C(CSc1nnc(Cc2cccs2)n1-c1ccccc1)Nc1ccc2c(c1)OCCO2	none
CC12CC(NC(=O)N1c1cccc(C(=O)NCc3ccccn3)c1)c1ccccc1O2 (configuration not stated)	none (no result: Luc counter)
Cc1ccccc1Nc1nnc(SCC2CCCCO2)s1 (configuration not stated)	none (no result: KCNH2 3.1 block)
NC(=O)c1ccccc1NC(=O)CSc1nc2ccccc2c(=O)[nH]1	none (no result: Luc counter)
CC(=O)c1sc(NC(=O)c2ccccc2F)nc1C	Luc counter 10µM
COc1ccc(NC(=O)CSc2nc3c(c(=O)n2-c2ccccc2OC)SCC3)cc1	none
CCN(CC(=O)Nc1ccccc1OC)C(=O)COc1ccc(C#N)cc1	none (no result: Luc counter)
COc1ccc(N2CCN(c3cc(C)c4ccc(C)cc4n3)CC2)cc1	KCNH2 WT inh -74, KCNH2 3.1 block -102
COc1ccc2c(C)cc(N3CCOCC3)nc2c1	none (no result: KCNH2 3.1 block)
CCN(CC)C(=O)CSc1nc2c(sc(=S)n2-c2ccccc2)c(=O)n1Cc1ccco1	KCNH2 3.1 block -78
O=C(Cn1ccnc1[N+](=O)[O-])N(CCO)CCO	none (no result: Luc counter)
O=C(C1=C[C@@H](c2ccc(C(F)(F)F)cc2)C[C@@H](OCCCCO)O1)N1CCN(Cc2ccccc2)CC1	KCNH2 3.1 block -123.2 (no result: Luc counter)
CC(NC(=O)c1cccnc1)C(c1cccs1)N1CCOCC1 (configuration not stated)	none
COc1ccc(/C=N/NC(=O)c2nc(-c3ccccc3)cc(-c3ccccc3)n2)cc1O	none
Cc1ccc2nc(SCC(=O)Nc3cccc(F)c3)nc(=O)n2c1	none (no result: Luc counter)
COc1ccc(C2CC(=O)N(CCCN(C)CCc3ccc(OC)c(OC)c3)C2)cc1 (configuration not stated)	none (no result: KCNH2 WT inh)
O=c1[nH]ncc(N2CCCCCC2)c1Cl	KCNH2 3.1 block -100.0
CCOc1ccccc1NC(=S)N1CCN(c2nc(-c3ccc(F)cc3)cs2)CC1	none
CCn1c(SCC(=O)NCc2ccco2)nnc1-c1cccs1	KCNH2 3.1 block -74
CC(C)N(CC(N)=O)c1ccc(S(=O)(=O)N2CCCC2)cn1	none (no result: Luc counter)
Cc1cccc(Cn2c(SCCN3CCCCC3)nc3c2c(=O)[nH]c(=O)n3C)c1	KCNH2 3.1 block -81 (no result: Luc counter)
CC1Sc2ccc(S(=O)(=O)N3CCC(C(=O)Nc4cccc(Cl)c4)CC3)cc2NC1=O (configuration not stated)	none (no result: Luc counter)
COC(=O)CN1C(c2ccc(OC)cc2)=Nc2ccc(Cl)cc2C1c1ccccc1 (configuration not stated)	KCNH2 3.1 block -96
Cc1cc(C)n(-c2cc(N3CCN(S(=O)(=O)c4ccc(Br)cc4)CC3)ccc2[N+](=O)[O-])n1	KCNH2 3.1 block -81
Cc1ccc(S(=O)(=O)CCC(=O)OCC(=O)Nc2cccc(S(=O)(=O)N3CCCCC3)c2)cc1	none (no result: Luc counter)
CCOC(=O)c1c(C)[nH]c(C)c1C(=O)COC(=O)c1nn(CC)c(=O)c2ccccc12	KCNH2 WT inh -102.4 (no result: Luc counter)
O=C(CCCn1nnnc1CN1CCOCC1)N1CCC(c2ccccc2Cl)C1 (configuration not stated)	none (no result: Luc counter)
CC(=O)Nc1ccc(NC(=O)C/C(C)=N/NC(=O)C(=O)Nc2ccc(C)c(Cl)c2)cc1	KCNH2 3.1 block -84.2 (no result: Luc counter)
COc1ccc(N2CC(C(=O)Nc3nc4ccc(F)cc4s3)CC2=O)c(OC)c1 (configuration not stated)	none (no result: Luc counter)
CC1CN(C)C(C)C/C1=N\Oc1ccc([N+](=O)[O-])cc1 (configuration not stated)	KCNH2 3.1 block -88.0
Cc1c(C(=O)OCC(=O)N2CCN(c3ccccc3)CC2)oc2ccccc12	none (no result: Luc counter)
c1ccc(-c2noc(-c3cccnc3)n2)nc1	Luc counter inconclusive
Cc1c(-c2ccccc2)oc2c(C(=O)N3CCN(c4ccc([N+](=O)[O-])cc4)CC3)cccc2c1=O	KCNH2 WT inh -103, KCNH2 3.1 block -71
Cc1ccccc1CNC(=O)Cn1cnc(S(=O)(=O)N2CCCC2)c1	none (no result: Luc counter)
COc1ccc(N(C)S(=O)(=O)c2ccc(C)cc2)c([N+](=O)[O-])c1	none
